Consider 23 molecules from PMC12136788.

Changes are numbered by the printed parent chain. The full ranking holds about 24,000 sequences; the median of “enrichment r” is about 0.99, and the highest 2% start at about 3.7. Many of the other results were omitted from the sample, so the highest values are more common in it than they were.

B1: chr1:163295886:163295887:+_ENSG00000143228_ENST00000271452|hu_mus|motif|central (ssRNA)
RNA: GGGAGUUCUACAGUCCGACGAUCGGUUUUUGCCAUCUGCUCCUGUUAAUAAUUUAUUGCGAAUAUGAACCACAAGCUCAGCGGCAUUGUAUCUGGGGAAUGACAAAGUUUCCAUUAUGGGAGUCUCCUCCCUGAGUAUUGUUGCAACAGAGGAUUGAGCAUCA
B2: chr6:29525140:29525141:-_ENSMUSG00000012535_ENSMUST00000012679|mus_hu|FALSE|FALSE (ssRNA)
RNA: GGGAGUUCUACAGUCCGACGAUCGUUAGUUUUGUACAAAUGUUCCCCCAGUCGGUACCAAAAGUUAAAUGAAAUUUCUACUACCUCAUAUUGAGGAUGGCCUGCACAGAUAAGCAGCAGCUCCAGAGUUCGAAGGUCCCCAAGCAACAGAGGAUUGAGCAUCA
B3: chr1:36770067:36770068:+_ENSG00000054118_ENST00000354618|hu_hu|motif|central (ssRNA)
RNA: GGGAGUUCUACAGUCCGACGAUCUCUUUCAAGAAUCAAAGUUUCCCAAAUUAAAUGUUUCUAAUAUUACUACAUAUGCCGGAAAAAAGAAAAAAAAAAAAAAAAAGGAGGGGGCUUUUAAAAUCAGGACAGGGGAAAAGAGAUCAACAGAGGAUUGAGCAUCA
B4: chr7:155493584:155493585:+_ENSG00000184863_ENST00000401878|hu_mus|FALSE|FALSE (ssRNA)
RNA: GGGAGUUCUACAGUCCGACGAUCAGAAAGUUCCAAAGUUUCUGGAAUGUUCCUUCUCUCUCUAGUUACAUCUGAAAGCCUAAUAAUUGUUCCUUCUUUCCUUUCAGUUUUAAAACGUAAUCGUCCAGAUUCUUCAUCAUCAUCCAACAGAGGAUUGAGCAUCA
B5: chr1:36770067:36770068:+_ENSG00000054118_ENST00000354618|hu_hu|FALSE|FALSE (ssRNA)
RNA: B3 RNA with G80U, G81A
B6: chr19:16212804:16212805:+_ENSG00000167460_ENST00000300933|hu_hu|motif|central (ssRNA)
RNA: GGGAGUUCUACAGUCCGACGAUCAGGAAAUAUGCAAAAGAACAUCACAUCAAGGAUCAAUUAAUUACCAUCUAUUAAUUACGGUAUGUGGGUAAUUAUGACUAUUUCCCAAGCAUUCUACGUUGACUGCUUGAGAAGAUGUUUCAACAGAGGAUUGAGCAUCA
B7: chr1:201104638:201104639:-_ENSG00000116857_ENST00000367334|hu_hu|FALSE|FALSE (ssRNA)
RNA: GGGAGUUCUACAGUCCGACGAUCAGAGAUCAGAGACCACAUCCCUCUUCCCUAAUCAAAAUAGCCAAGUACAACAUUUCUAAAGUUAGGGAGAAGGAGGAAAAAUGCCACAGGCUUUUAAAGGGAAGACUGGAACCGAGGGAACAACAGAGGAUUGAGCAUCA
B8: chr1:36770067:36770068:+_ENSG00000054118_ENST00000354618|hu_mus|FALSE|FALSE (ssRNA)
RNA: GGGAGUUCUACAGUCCGACGAUCUUAAGAGUCAAAGUUGCCCAAAUUAAAAUCUUUACACUAAUAUUACUAUAUAUCCCCUAAAAAGAAGAAAAAGAAAAAAGGAUUUCUUAAUAAAACUCAGGACAGGAAGAGACUGAAAACCAACAGAGGAUUGAGCAUCA
B9: chr1:59925254:59925255:+_ENSMUSG00000067336_ENSMUST00000087435|mus_hu|FALSE|FALSE (ssRNA)
RNA: GGGAGUUCUACAGUCCGACGAUCAUCUUGUUCUGAACAUGGAUUGCUGUUGUUGUUAUUGGAAUUAGUUCGGCCACCUUCUAGUGGCCGUUCCCUCCUGUCCACAAGACGAUCCAGAACACCUUCAUCAUGGCCAGCUUGUUGCAACAGAGGAUUGAGCAUCA
B10: chr4:101271765:101271766:+_ENSMUSG00000028528_ENSMUST00000094953|mus_mus|motif|central (ssRNA)
RNA: GGGAGUUCUACAGUCCGACGAUCAGACUUGGGUGACAAGUUGUAUACUGUGUAGUGGUCAAGAUGUCUGGAAUCCAAAAAGCGGCGGAUGUCAUCAACCUGAUUCCUGAAUCCUAUGUCAACACUAUCCACAGGAAAGGACAUCAACAGAGGAUUGAGCAUCA
B11: 5953805_5956048_782_CDS_ENSMUSG00000024833_ENSMUST00000025752|mouse|control|control (ssRNA)
RNA: GGGAGUUCUACAGUCCGACGAUCCAAGCCCUGUGCGGAGCCAAAGGUGGUCACCACUUCUCCCCGGUUGGUUCUGGAGGUGUAUUUCUGGGAGGGGGUAGCACUCGGGGAGAAACUUGACGGUGAGAGAAGCUGACGUGGGCUCAACAGAGGAUUGAGCAUCA
B12: chr2:39278355:39278356:-_ENSG00000115904_ENST00000402219|hu_mus|motif|central (ssRNA)
RNA: GGGAGUUCUACAGUCCGACGAUCACAGCUUCCUACUAAUGGGUGGGGACUGCCUUCAUCUGUCAUUUCUACAGUAUCUUCGGUAUGGCCCAGUAACUUUACACUAAGUUCAUGUAUAUCUACUAUACGACUGAAUAUGUUUUCCAACAGAGGAUUGAGCAUCA
B13: chr1:66485854:66485855:+_ENSMUSG00000015222_ENSMUST00000077355|mus_mus|FALSE|FALSE (ssRNA)
RNA: GGGAGUUCUACAGUCCGACGAUCCCUUUCAGAAUGUAUUGGAUAGCCUUCAGGCACAUGAAAGGUAAAAAUGCAAUUUAAAAAAUAAUAAUAAUACUCCAUGCAAAACAGAGCAGAGCGAAAAUAAUUGUCCGAUUGUAUCCACAACAGAGGAUUGAGCAUCA
B14: chr16:28827448:28827449:-_ENSMUSG00000051065_ENSMUST00000100023|mus_hu|FALSE|FALSE (ssRNA)
RNA: GGGAGUUCUACAGUCCGACGAUCAAAUAUCAGUAGUGGUGAAAGCUCAUAAGAAAAAAGACAAAAACAAAAUAAUAAAAAUAAUAGGAUAGAAUCGUUAAGCAUCAGAAAGAGAUUUGUUUCCCCAUACCCAUGAACAAAUUUCAACAGAGGAUUGAGCAUCA
B15: chr4:62795864:62795865:+_ENSMUSG00000028358_ENSMUST00000107415|mus_mus|FALSE|FALSE (ssRNA)
RNA: GGGAGUUCUACAGUCCGACGAUCGCCUCCCAGAAAUCACAUGUGAAAAGAAACCGAGUCCCCCAUAAGAUAAAAAAUUUGCUAAAGUAUUGUGAAAAAUGACGACAACAACAACAACAAAAUUGAGUGGAGAGUCAGCUAUGUCAACAGAGGAUUGAGCAUCA
B16: 1087333_1088580_755_CDS_ENSG00000067064_ENST00000381344|human|control|control (ssRNA)
RNA: GGGAGUUCUACAGUCCGACGAUCUACAUUCUUCCUCACCAACAAAAUGUAAUCAAUUUCAUGUUCACCCCAGAUACCAUCAGACUGAGCUUUGUAGUGAAUUCGUGUUAAAUAAUUAAUUUCUUCUGGAGGAACCUCUUCCAACAACAGAGGAUUGAGCAUCA
B17: chr14:49642940:49642941:-_ENSMUSG00000061244_ENSMUST00000162175|mus_mus|FALSE|FALSE (ssRNA)
RNA: GGGAGUUCUACAGUCCGACGAUCUAAAGCAUAAUCAAUAUGCUCAAUACAUAAAAAUUCCACAAGAAUGGUAAAAAUUCUAAAGGCAUUCCUUGGUAAAUCAGAAGGAUCAGAAAGCCUAUGACAUCUUUCAAAGGCUUGUUUCAACAGAGGAUUGAGCAUCA
B18: chr2:192256868:192256869:+_ENSG00000128641_ENST00000304164|hu_hu|FALSE|FALSE (ssRNA)
RNA: GGGAGUUCUACAGUCCGACGAUCUGGGUUUCGGAUGAAUAUCUUUGAUCUACCAAAGGAGUAUUCUUCCACGGGAAUUUCUAAUUCAUUAAAUAGGACCUCCACACCAGACCUGGCUGGUCCUUUCCAAUGAGGCCAUGUUUGCAACAGAGGAUUGAGCAUCA
B19: chr19:15271055:15271056:-_ENSG00000074181_ENST00000263388|hu_hu|motif|central (ssRNA)
RNA: GGGAGUUCUACAGUCCGACGAUCCAUAUAUAUAUUUUGUAAAAAAUAAUAAUAAUAAGUUUGUUUAAAUGAAUUUGUUUCGGUACAAAAUGUAAAAAAAAAAAGAAAAAUAAAAAUAAUAAUAAUUCAUUCAUGUCAGAGUGUCAACAGAGGAUUGAGCAUCA
B20: chr1:40083102:40083103:+_ENSMUSG00000026074_ENSMUST00000163854|mus_hu|FALSE|FALSE (ssRNA)
RNA: GGGAGUUCUACAGUCCGACGAUCCAUGAAACAAAUUCUUUCUCAAGACAUUUAUUACAAAUGUCAUGAAUAUAUUCAUAAAGUAAAAUUGGUUUAAAAAAACAGAGAACAAGAGAGCAAGUGAGAAAACGAGAAAAGCCAGGACAACAGAGGAUUGAGCAUCA
B21: 24503659_24515395_812_3pUTR_ENSG00000112294_ENST00000357578|human|control|control (ssRNA)
RNA: GGGAGUUCUACAGUCCGACGAUCGCUCAGCCAGGGCCAGGGCGGAGAAGGGCGUGUCUUCGGCAGGCUUCACCACGACAGUACAGCCGGCUGCCAGGGCGGCCCCCACCUUCCGGGUGAUCAUGGCACUGGGGAAAUUCCACGCAACAGAGGAUUGAGCAUCA
B22: chrX:45232703:45232704:-_ENSMUSG00000031099_ENSMUST00000088973|mus_hu|FALSE|FALSE (ssRNA)
RNA: GGGAGUUCUACAGUCCGACGAUCAGAUGGGACCCAUCGUUUAAAUUCAUUCAUCCAGUUGUGUAAAGUAGACUUUGGAACUAAAACCAUGUGAGGUCCAGGAAUAUUUCGGUAGUGUUUCAGGUAACCAAGCAAAGCAAUUGUCAACAGAGGAUUGAGCAUCA
B23: chr17:27717376:27717377:-_ENSMUSG00000024213_ENSMUST00000025050|mus_mus|FALSE|FALSE (ssRNA)
RNA: GGGAGUUCUACAGUCCGACGAUCCACAGGACAGAUUUUUAGAAAGUUUCAUCGCACAUGGGUGUCUUUUAAUGAAAAAAAAAAAAAAAAUUCAGAGGAAAUAUCUGGCCAGGCCGGGACGAGACAAAUGGGAGUGCUUCGGAACAACAGAGGAUUGAGCAUCA

The test deals with T1, UNK ZnF1-3 (human, UniProt Q9C0B0 31-174).
T1 sequence: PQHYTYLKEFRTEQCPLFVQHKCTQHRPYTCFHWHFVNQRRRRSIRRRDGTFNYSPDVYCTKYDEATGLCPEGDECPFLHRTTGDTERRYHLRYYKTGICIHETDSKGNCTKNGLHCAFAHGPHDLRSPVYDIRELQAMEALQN
The test can be described thus: nsRBNS (natural sequence RNA bind-n-seq); RBNS binding buffer (assumed for nsRBNS): 25 mM Tris pH 7.5, 150 mM KCl, 3 mM MgCl2, 0.01% Triton X-100, 500 ug/ml BSA, 20 U/ml SUPERase-In, 4 C; UNK is unkempt and MSI1 is Musashi-1; names of the RNAs are library labels; protein concentration not given here; high values mean tight binding.
Take B1: the binding signal was 1.12 enrichment R.
With B2 the figure was 0.862 enrichment R.
With B3 the figure was 3.96 enrichment R; with B4, 0.81 enrichment R; with B5, 4.92 enrichment R.
With B6 the figure was 0.67 enrichment R; with B7, 2.05 enrichment R; with B8, 2.39 enrichment R.
For B9, the binding signal came out at 0.391 enrichment R.
With B10 the figure was 0.93 enrichment R; with B11, 1.38 enrichment R.
For B12 the value was 0.721 enrichment R.
With B13 the figure was 5.46 enrichment R; with B14, 8.38 enrichment R.
In the case of B15, the binding signal was found to be 3.53 enrichment R.
The molecule B16 returned a binding signal of 3.42 enrichment R.
In turn, B17 returned a binding signal of 0.307 enrichment R.
With B18 the figure was 0.529 enrichment R; with B19, 11.2 enrichment R; with B20, 2.12 enrichment R.
For B21 the value was 1.27 enrichment R; for B22, 1.15 enrichment R; for B23, 4.44 enrichment R.
